In PubChem BioAssay (EPA / NIEHS):
Values joined by “and” are separate entries in the source; they are usually repeats but may differ in a detail not shown here. Identical values can stand only once. Results filed as inconclusive are left out. A structure can be active in one record and inactive in another. Active and inactive are the calls of the source. Rule for the calls: active = hit-call score of the fitted dose curve at least 0.9, where 1 is the maximum; inconclusive = response in the unintended direction; inactive = score below 0.9.

Experiments:
[1] = ACEA_AR_agonist_AUC_viability: ACEA Biosciences xCELLigence Real-Time Cell Analysis on Androgen Receptor Agonism for Viability (AID 2283775);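 for AC50: viability read 80 hours after compound addition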
Outline: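 Real-time impedance tracking of 22Rv1 growth, readings every 5 min for 5 h then hourly; area-under-curve viability endpoint at 80 hours, relative to DMSO. Compounds at eight concentrations, 1:4 steps, top 100 uM, n = 2.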

[2] = ACEA_AR_antagonist_AUC_viability: ACEA Biosciences xCELLigence Real-Time Cell Analysis on Androgen Receptor Antagonism for Viability (AID 2283776);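 note: hits lower the growth signal relative to DMSO meaning cytotoxicity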
Outline: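 22Rv1 human prostate cancer cells were seeded on electrode plates, monitored overnight, then exposed to eight 1:4 dilutions from 100 uM final. Impedance-based growth kinetics at 80 h gave an AUC viability endpoint normalized to DMSO.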

[3] = ACEA_ER_AUC_viability: ACEA Biosciences xCELLigence Real-Time Cell Analysis on Estrogen Receptor Agonism for Viability (AID 2283782);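 note: continuous compound exposure with impedance area under curve over 80 h; hit means loss of impedance signal meaning reduced cell growth or viability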
Outline: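 T-47D human breast cells in phenol red-free RPMI1640 with 10% charcoal-stripped FBS were dosed with an 8-point 1:4 dilution series from 100 uM top final concentration, in duplicate. Impedance-based growth was followed for 80 h; AUC analysed versus DMSO.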

AR (gene 367) [4] = target: AR (gene 367) (UniProt P10275); assay: ACEA_AR_antagonist_80hr: ACEA Biosciences xCELLigence Real-Time Cell Analysis on Androgen Receptor Antagonism for Proliferation (AID 2283787);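 note: hits lower the impedance growth signal relative to DMSO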
Chain of AR (gene 367) (P10275 whole entry, looked up): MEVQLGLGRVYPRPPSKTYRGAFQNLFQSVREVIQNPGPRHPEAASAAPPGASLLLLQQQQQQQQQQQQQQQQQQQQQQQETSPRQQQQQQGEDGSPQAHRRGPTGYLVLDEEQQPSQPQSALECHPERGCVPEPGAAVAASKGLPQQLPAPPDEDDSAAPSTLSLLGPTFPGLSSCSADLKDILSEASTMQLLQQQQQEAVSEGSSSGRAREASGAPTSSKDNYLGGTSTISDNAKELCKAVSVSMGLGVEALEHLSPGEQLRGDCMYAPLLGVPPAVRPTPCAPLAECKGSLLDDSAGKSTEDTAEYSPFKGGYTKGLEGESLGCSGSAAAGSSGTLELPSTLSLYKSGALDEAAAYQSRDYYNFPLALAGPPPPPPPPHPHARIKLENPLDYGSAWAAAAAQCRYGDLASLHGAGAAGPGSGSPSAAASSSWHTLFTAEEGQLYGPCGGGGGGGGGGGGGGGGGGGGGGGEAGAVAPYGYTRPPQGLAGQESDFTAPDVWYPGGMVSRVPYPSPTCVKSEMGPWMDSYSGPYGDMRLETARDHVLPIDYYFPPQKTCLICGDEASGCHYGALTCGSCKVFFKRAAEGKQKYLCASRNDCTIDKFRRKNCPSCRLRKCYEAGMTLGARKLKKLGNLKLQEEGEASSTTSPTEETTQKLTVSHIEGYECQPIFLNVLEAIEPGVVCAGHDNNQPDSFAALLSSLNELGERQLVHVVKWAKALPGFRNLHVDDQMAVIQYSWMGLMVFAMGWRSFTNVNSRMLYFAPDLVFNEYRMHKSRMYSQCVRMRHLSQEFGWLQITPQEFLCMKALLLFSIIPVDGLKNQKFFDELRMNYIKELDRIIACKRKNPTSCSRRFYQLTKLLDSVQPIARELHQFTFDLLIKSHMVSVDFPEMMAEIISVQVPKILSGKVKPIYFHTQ
Outline: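 Impedance readout (RT-CES), 80 h post-dose; loss-of-signal vs DMSO baseline. 22Rv1 cells in assay medium. Compounds: 8-pt 1:4 series, max 100 uM final, up to 0.5% DMSO; n = 2.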

AR (gene 367) [5] = target: AR (gene 367) (UniProt P10275); assay: ACEA_AR_agonist_80hr: ACEA Biosciences xCELLigence Real-Time Cell Analysis on Androgen Receptor Agonism for Proliferation (AID 2283783);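 note: hits increase impedance growth signal above DMSO baseline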
Outline: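 22Rv1 human prostate cancer cells were seeded after preconditioning in assay medium and monitored overnight, then dosed in an eight-point 1:4 dilution series from 100 uM (≤0.5% DMSO). Impedance-based growth was read at 80 h, gain-of-signal versus DMSO.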

[6] = target: Luciferin 4-monooxygenase (Photinus pyralis) (UniProt P08659); assay: CCTE_Simmons_QuantiLum_inhib_2: CCTE's Firefly Luciferase Inhibition Assay, Simmons Lab (AID 2283767);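 for AC50: potency for inhibitors that lower luciferase luminescence relative to DMSO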
Chain of Luciferin 4-monooxygenase (Photinus pyralis) (P08659 whole entry, looked up): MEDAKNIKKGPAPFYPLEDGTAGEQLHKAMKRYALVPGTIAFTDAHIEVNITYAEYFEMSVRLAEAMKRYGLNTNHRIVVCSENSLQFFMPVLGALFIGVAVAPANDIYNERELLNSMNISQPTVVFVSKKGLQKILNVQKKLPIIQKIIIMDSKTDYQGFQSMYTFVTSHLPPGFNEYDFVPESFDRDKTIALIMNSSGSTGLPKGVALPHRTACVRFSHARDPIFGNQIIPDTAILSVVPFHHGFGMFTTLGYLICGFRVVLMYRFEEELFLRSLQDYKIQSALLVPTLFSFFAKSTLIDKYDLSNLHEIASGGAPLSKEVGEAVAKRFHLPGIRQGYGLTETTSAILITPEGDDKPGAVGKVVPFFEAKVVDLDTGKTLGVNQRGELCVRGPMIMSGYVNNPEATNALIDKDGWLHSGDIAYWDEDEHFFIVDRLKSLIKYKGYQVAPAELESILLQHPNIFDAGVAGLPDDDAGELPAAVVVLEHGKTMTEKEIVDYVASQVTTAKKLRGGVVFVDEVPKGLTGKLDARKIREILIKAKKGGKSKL
Outline: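 Luminescence loss relative to DMSO vehicle defines inhibition; detection reagent containing 150 uM D-luciferin and 147 uM dATP (final, pH 7.8) is injected immediately before each read. Enzyme is preincubated with an 8-point titration (5 nM–87.5 uM final) for 30 min at 37C.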

[7] = test system: Thyroperoxidase (TPO), gene 445522; assay: CCTE_Simmons_GUA_TPO: CCTE's Guaiacol Assay for Thyroperoxidase (TPO) Inhibition, Simmons Lab (AID 2283750)
Outline: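 Porcine thyroid microsomes (25 ug) in 200mM potassium phosphate, preincubated 30 s at 37C with compound (8 concentrations, 5 nM–87.5 uM) and 35mM guaiacol; 1mM H2O2 starts reaction. Absorbance change at 450nm over first 80 s; loss of signal versus DMSO, three replicates.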

[8] = STM_H9_NormalizedViability: Cytotoxicity Assessment at 120 hours in the Stemina devTOX quickPredict H9 human embryonic stem cell (hESC)-based Assay (AID 2283784)
Outline: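 Pluripotent H9 cells dosed, fresh medium plus compound q24h → cell layer read by CellTiter-Fluor → RFU blank-corrected, normalized to DMSO 0.1% mean. Loss-of-signal fit, DMSO as baseline.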

[9] = ATG_M_06_XSP2: Attagene TRANS-FACTORIAL Multi-Species (XSP2) HepG2 Assay for M06 Transcription Factor (Internal Marker) (AID 2283811);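 note: internal background marker reporter mRNA measured by RT-PCR and capillary electrophoresis; hits are increases in signal above the DMSO baseline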
Outline: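 HepG2 cells transiently transfected with GAL4-UAS multi-reporter constructs, dosed 24 h with 3 nM 6-alpha-fluorotestosterone plus 1.5 nM norgestrel present to stimulate androgen receptor. Reporter mRNA quantified by RT-PCR, 6-FAM labelling, HpaI digestion and capillary electrophoresis; gain-of-signal fitted versus DMSO baseline.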

[10] = test system: turtle Estrogen Receptor (ERa), gene 101933533; assay: ATG_trERa_XSP2: Attagene TRANS-FACTORIAL Multi-Species (XSP2) HepG2 Assay for turtle Estrogen Receptor (ERa) (AID 2283812);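 note: human HepG2 liver cells transiently expressing turtle ERa-Gal4 chimeric receptor; actives raise reporter signal above DMSO so AC50 reflects agonist activity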
Outline: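 HepG2 cells transiently transfected with GAL4-UAS reporter units expressing turtle ERa-Gal4 chimera. Reporter mRNA measured after 24 h dosing by RT-PCR, fluorescent labelling and capillary electrophoresis; gain of signal fitted versus DMSO.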

[11] = target: Estrogen receptor beta (Homo sapiens) (UniProt Q92731); assay: ATG_hERb_XSP2: Attagene TRANS-FACTORIAL Multi-Species (XSP2) HepG2 Assay for human Estrogen Receptor (ERb) (AID 2283813);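 note: actives raise reporter mRNA above DMSO so AC50 reflects agonist induction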
Chain of Estrogen receptor beta (Homo sapiens) (Q92731 whole entry, looked up, the tested form may be a part): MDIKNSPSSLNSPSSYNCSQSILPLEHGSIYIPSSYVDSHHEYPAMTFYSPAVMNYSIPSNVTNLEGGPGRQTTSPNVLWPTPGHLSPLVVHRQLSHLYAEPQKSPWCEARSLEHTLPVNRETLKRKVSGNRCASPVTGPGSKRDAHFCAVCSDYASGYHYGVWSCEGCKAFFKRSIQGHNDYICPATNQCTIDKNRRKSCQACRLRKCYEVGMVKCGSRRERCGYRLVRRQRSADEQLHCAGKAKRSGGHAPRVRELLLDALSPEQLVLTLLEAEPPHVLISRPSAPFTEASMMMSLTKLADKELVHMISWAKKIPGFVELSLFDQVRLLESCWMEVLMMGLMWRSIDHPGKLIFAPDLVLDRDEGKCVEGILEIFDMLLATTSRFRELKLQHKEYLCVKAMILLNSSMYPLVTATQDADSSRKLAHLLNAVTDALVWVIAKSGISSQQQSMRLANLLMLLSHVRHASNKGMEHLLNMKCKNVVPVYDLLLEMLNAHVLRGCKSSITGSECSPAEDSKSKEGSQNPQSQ
Outline: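 HepG2 cells transiently transfected with GAL4-UAS reporter units and chimeric human ERb-Gal4, 24 h exposure. Reporter mRNA quantified by RT-PCR with FAM labelling, HpaI digestion and capillary electrophoresis; gain of signal versus DMSO.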

[12] = target: GAL4 Transcription Factor (Internal Marker), GAL4 (gene 855828) (UniProt P04386); assay: ATG_GAL4_XSP2: Attagene TRANS-FACTORIAL Multi-Species (XSP2) HepG2 Assay for GAL4 Transcription Factor (Internal Marker) (AID 2283814);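 note: GAL4 reporter mRNA background control in MRTU transfected cells not a receptor target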
Chain of GAL4 Transcription Factor (Internal Marker), GAL4 (gene 855828) (P04386 whole entry, looked up, the tested form may be a part): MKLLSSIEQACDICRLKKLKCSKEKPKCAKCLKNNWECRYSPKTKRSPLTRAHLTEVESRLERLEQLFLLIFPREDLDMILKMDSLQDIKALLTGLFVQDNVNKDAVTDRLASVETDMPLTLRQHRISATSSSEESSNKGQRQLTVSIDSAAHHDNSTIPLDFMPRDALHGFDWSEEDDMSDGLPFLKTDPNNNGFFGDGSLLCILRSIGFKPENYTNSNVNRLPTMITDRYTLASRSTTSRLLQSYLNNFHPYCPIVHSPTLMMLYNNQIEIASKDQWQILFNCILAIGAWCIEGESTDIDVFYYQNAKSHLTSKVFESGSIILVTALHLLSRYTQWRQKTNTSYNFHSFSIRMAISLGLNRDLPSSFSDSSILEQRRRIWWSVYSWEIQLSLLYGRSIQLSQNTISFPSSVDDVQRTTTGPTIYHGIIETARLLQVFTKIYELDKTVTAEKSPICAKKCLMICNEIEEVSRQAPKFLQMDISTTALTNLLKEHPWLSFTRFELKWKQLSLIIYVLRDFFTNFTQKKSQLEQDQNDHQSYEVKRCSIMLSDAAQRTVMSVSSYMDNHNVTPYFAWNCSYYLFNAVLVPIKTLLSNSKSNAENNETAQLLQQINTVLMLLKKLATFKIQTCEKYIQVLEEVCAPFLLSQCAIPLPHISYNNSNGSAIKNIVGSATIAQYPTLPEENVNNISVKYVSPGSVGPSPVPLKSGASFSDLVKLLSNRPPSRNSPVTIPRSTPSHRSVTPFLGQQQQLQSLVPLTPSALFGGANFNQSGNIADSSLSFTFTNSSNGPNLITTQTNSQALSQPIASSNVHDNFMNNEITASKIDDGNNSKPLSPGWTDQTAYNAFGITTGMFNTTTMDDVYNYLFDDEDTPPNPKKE
Outline: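 HepG2 cells transiently transfected with GAL4-UAS reporter units, stimulated with 3 nM 6-alpha-fluorotestosterone plus 1.5 nM norgestrel, dosed 24 h. Reporter mRNA by RT-PCR/capillary electrophoresis; gain-of-signal fit versus DMSO, background control.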

[13] = test system: turtle Androgen Receptor (AR), gene 101947425; assay: ATG_trAR_XSP2: Attagene TRANS-FACTORIAL Multi-Species (XSP2) HepG2 Assay for turtle Androgen Receptor (AR) (AID 2283815);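 for AC50: potency for gain of reporter signal meaning activation above DMSO baseline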
Outline: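 HepG2 cells transiently transfected with GAL4-UAS reporter units for chimeric NR-Gal4 receptors; 24 h dosing in presence of 3 nM 6-alpha-fluorotestosterone and 1.5 nM norgestrel. Reporter mRNA by RT-PCR and capillary electrophoresis, gain of signal versus DMSO.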

[14] = target: zebrafish Estrogen Receptor (ER1), esr1 (gene 259252) (UniProt P57717); assay: ATG_zfER1_XSP2: Attagene TRANS-FACTORIAL Multi-Species (XSP2) HepG2 Assay for zebrafish Estrogen Receptor (ER1) (AID 2283816)
Chain of zebrafish Estrogen Receptor (ER1), esr1 (gene 259252) (P57717 whole entry, looked up, the tested form may be a part): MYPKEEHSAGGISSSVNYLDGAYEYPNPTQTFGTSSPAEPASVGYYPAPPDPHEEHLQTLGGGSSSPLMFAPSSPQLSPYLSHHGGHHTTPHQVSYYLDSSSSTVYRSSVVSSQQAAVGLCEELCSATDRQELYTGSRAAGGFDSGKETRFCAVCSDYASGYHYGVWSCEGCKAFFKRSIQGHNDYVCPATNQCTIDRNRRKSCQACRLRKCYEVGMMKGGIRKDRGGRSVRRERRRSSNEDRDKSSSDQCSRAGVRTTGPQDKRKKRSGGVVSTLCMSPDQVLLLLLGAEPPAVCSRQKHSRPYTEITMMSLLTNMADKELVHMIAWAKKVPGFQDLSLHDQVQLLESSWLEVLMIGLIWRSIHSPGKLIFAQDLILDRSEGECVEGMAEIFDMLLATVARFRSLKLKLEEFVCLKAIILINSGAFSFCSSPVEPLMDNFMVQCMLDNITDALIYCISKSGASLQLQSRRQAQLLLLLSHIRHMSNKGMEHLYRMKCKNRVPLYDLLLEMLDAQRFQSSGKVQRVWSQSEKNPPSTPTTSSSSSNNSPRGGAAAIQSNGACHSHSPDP
Outline: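 HepG2 cells transiently transfected with a GAL4-UAS reporter and a chimeric zebrafish ER1-Gal4 construct, dosed 24 h. Reporter mRNA quantified by RT-PCR, labelling, HpaI digestion and capillary electrophoresis, relative to DMSO.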

[15] = target: chicken Estrogen Receptor (ERa), ESR1 (gene 396099) (UniProt P06212); assay: ATG_chERa_XSP2: Attagene TRANS-FACTORIAL Multi-Species (XSP2) HepG2 Assay for chicken Estrogen Receptor (ERa) (AID 2283817);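 note: actives raise reporter signal above DMSO so AC50 reflects ER activation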
Chain of chicken Estrogen Receptor (ERa), ESR1 (gene 396099) (P06212 whole entry, looked up, the tested form may be a part): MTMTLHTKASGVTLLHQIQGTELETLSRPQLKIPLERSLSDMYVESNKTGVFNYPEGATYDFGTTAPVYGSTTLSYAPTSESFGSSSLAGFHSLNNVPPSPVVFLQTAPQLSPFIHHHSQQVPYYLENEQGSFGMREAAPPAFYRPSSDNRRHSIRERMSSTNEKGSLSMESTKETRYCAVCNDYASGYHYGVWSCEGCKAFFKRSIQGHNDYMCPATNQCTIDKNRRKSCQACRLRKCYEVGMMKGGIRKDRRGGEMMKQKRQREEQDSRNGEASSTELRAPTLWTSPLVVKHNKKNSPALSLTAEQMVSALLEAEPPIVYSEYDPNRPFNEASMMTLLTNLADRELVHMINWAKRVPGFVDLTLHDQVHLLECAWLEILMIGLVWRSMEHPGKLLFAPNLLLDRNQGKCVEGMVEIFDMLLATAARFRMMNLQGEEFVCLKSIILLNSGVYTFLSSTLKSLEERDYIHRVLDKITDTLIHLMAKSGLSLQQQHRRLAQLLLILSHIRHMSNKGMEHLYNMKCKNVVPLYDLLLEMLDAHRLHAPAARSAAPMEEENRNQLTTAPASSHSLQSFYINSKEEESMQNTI
Outline: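 HepG2 cells transiently transfected with multiplexed GAL4-UAS reporter units expressing chimeric chicken ERa-Gal4; 24 h compound exposure. Reporter mRNA measured by RT-PCR with 6-FAM labelling, HpaI digestion and capillary electrophoresis; gain-of-signal fitted versus DMSO.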

[16] = test system: zebrafish Estrogen Receptor (ER2a), gene 317734; assay: ATG_zfER2a_XSP2: Attagene TRANS-FACTORIAL Multi-Species (XSP2) HepG2 Assay for zebrafish Estrogen Receptor (ER2a) (AID 2283818);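 note: hits raise reporter mRNA so AC50 reflects activation of zebrafish ER2a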
Outline: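 HepG2 cells transiently transfected with GAL4-UAS reporter units and chimeric zebrafish ER2a-Gal4, exposed 24 h; medium contains 3 nM 6-alpha-fluorotestosterone and 1.5 nM norgestrel. Reporter mRNA quantified by RT-PCR, HpaI digestion, capillary electrophoresis; gain versus DMSO.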

O=S1OC[C@@H]2[C@H](CO1)[C@]1(Cl)C(Cl)=C(Cl)[C@@]2(Cl)C1(Cl)Cl (stereo partly drawn)
outcome [1]: inactive
outcome [2]: inactive
AC50 [3]: 50 µM (active)
outcome (AR (gene 367) [4]): inactive

CC(C)N(C(=O)CCl)c1ccccc1
AC50 [1]: 24.2 µM (active)
AC50 [2]: 16.6 µM (active)
AC50 [3]: 18.5 µM (active)
outcome (AR (gene 367) [5]): inactive

Clc1cccc(Cl)c1
outcome [1]: inactive
outcome [2]: inactive
outcome [3]: inactive

N#CCC#N
outcome [6]: inactive
outcome [1]: inactive
outcome [2]: inactive
outcome [3]: inactive
outcome (AR (gene 367) [5]): inactive
outcome (AR (gene 367) [4]): inactive

CCCCCCCCCCCCOS(=O)(=O)O
outcome [6]: inactive
AC50 [1]: 77.7 µM (active)
AC50 [2]: 72.1 µM (active)
outcome [2]: inactive
AC50 [3]: 71.3 µM (active)

O=S1(=O)OC(c2cc(Br)c(O)c(Br)c2)(c2cc(Br)c(O)c(Br)c2)c2ccccc21
AC50 [6]: 32.1 µM (active)
outcome [2]: inactive
outcome [3]: inactive
outcome (AR (gene 367) [5]): inactive
outcome (AR (gene 367) [4]): inactive

CN(C)C(=S)S
AC50 [7]: 250 µM (active)
outcome [6]: inactive
outcome [1]: inactive
outcome [2]: inactive
AC50 [8]: 29.2 µM (active)

CCOP(=S)(OCC)SCS(=O)(=O)C(C)(C)C
outcome [6]: inactive
outcome [3]: inactive

Clc1cccc(Cl)c1Cl
outcome [1]: inactive
outcome [2]: inactive

CCC[CH2][Sn]([Cl])([Cl])[CH2]CCC
AC50 [1]: 4.16 µM (active)
AC50 [2]: 3.75 µM (active)
AC50 [3]: 1.09 µM (active)

CN(N=O)C(N)=O
outcome [6]: inactive

N#Cc1cccnc1
outcome [1]: inactive
outcome [2]: inactive
outcome [3]: inactive

CC(C)(C)c1ccccc1O
outcome [6]: inactive
outcome [1]: inactive
outcome [2]: inactive
AC50 [3]: 81.5 µM (active)

CCCCCCCCCCCCc1cccc(S(=O)(=O)O)c1
outcome [6]: inactive
AC50 [1]: 76.7 µM (active)
AC50 [2]: 75 µM (active)
AC50 [3]: 83.1 µM (active)

CCOP(=S)(OCC)O/N=C(\C#N)c1ccccc1
AC50 [6]: 70 µM (active)
outcome [1]: inactive
outcome [9]: inactive
AC50 [10]: 7.97 µM (active) and 2.27 µM (active)
outcome [11]: inactive
outcome [12]: inactive
outcome [13]: inactive
AC50 [14]: 6.85 µM (active)
outcome [14]: inactive
AC50 [15]: 6.64 µM (active) and 5.37 µM (active)
AC50 [16]: 4.38 µM (active)
outcome [16]: inactive

O=C(CCl)Nc1ccccc1
outcome [6]: inactive
AC50 [1]: 24.5 µM (active)
AC50 [2]: 12.7 µM (active)
AC50 [3]: 10.8 µM (active)
outcome (AR (gene 367) [5]): inactive
AC50 (AR (gene 367) [4]): 16.6 µM (active)

CC(=Cc1ccccc1)[N+](=O)[O-]
AC50 [1]: 13.5 µM (active)
AC50 [2]: 6.31 µM (active)
AC50 [3]: 11.5 µM (active)
AC50 (AR (gene 367) [4]): 6.33 µM (active)

O=C(O)C1(c2ccc3c(c2)OC[C@H](Cc2ccc(-c4ccccc4)cc2)[C@H]3O)CCCC1
AC50 [6]: 85.2 µM (active)
AC50 [1]: 34.6 µM (active)
outcome [2]: inactive
AC50 [3]: 78.3 µM (active)

COC(=O)Nc1cccc(OC(=O)Nc2cccc(C)c2)c1
AC50 [6]: 9.99 µM (active)
outcome [2]: inactive

Oc1cc(Cl)c(Cl)cc1Cl
AC50 [10]: 13 µM (active) and 6.06 µM (active)
AC50 [11]: 20.3 µM (active)
outcome [11]: inactive
outcome [12]: inactive
AC50 [13]: 7.74 µM (active) and 2.23 µM (active)
outcome [14]: inactive
AC50 [15]: 29.9 µM (active)
outcome [15]: inactive
AC50 [16]: 21.9 µM (active)
outcome [16]: inactive

O=C(O)COc1cc(Cl)c(Cl)cc1Cl
outcome (AR (gene 367) [5]): inactive

[Cl][Sn]([c]1ccccc1)([c]1ccccc1)[c]1ccccc1
outcome [9]: inactive
outcome [15]: inactive

O=c1oc2ccccc2c(O)c1C(CC(O)c1ccc(-c2ccc(Br)cc2)cc1)c1ccccc1 (stereo not drawn)
outcome [14]: inactive
